Screening results as filed in PubChem BioAssay.
proKLK7 act: proKLK7 zymogen activators, primary screen, biochemical, fluorescence intensity. AID 652039, 2013. purified proKLK7, EDANS-DABCYL substrate fluorescence; 100% is mature enzyme control, 0% vehicle. activation, % at 7 µM. actives 0.9% (n = 370,000). Kallikrein-7 (Homo sapiens), P49862;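 active = activation above the mean of all tested compounds plus 3 SD, computed per campaign excluding outliers beyond control limits, cut at about 13% in these data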
Target sequence (P49862 whole entry, looked up): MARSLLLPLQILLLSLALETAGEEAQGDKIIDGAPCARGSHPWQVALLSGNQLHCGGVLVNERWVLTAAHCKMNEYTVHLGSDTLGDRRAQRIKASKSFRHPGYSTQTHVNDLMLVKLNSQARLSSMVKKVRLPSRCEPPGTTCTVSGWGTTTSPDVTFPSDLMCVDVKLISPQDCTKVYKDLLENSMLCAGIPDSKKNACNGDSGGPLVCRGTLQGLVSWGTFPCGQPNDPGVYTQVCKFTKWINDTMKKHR
PLCg1 inh: PLC-gamma1 enzyme inhibitors, primary screen, biochemical, fluorescence, purified enzyme; 1-phosphatidylinositol 4,5-bisphosphate phosphodiesterase gamma-1 (Homo sapiens), P19174; fluorogenic substrate; inhibition, % at 12.2 µM; actives 0.84% (n = 370,000); in the data active = inhibition above about 9.5%
PLCb3 inh: human PLC-beta3 inhibitors, primary screen, biochemical, fluorescence | actives 0.18% (n = 370,000) | 1-phosphatidylinositol 4,5-bisphosphate phosphodiesterase beta-3 (Homo sapiens), Q01970 | Purified PLC-beta3, fluorogenic substrate | inhibition, % at 12.2 µM; in the data active = inhibition above about 11%
ADAM10 inh: human ADAM10 inhibitors, primary screen, biochemical, QFRET, HTS | Disintegrin and metalloproteinase domain-containing protein 10 (Homo sapiens), O14672 | recombinant ADAM10, EDANS/DABCYL FRET peptide cleavage, 3 h | inhibition, % at 7 µM | actives 0.62% (n = 370,000) | AID 720582, 2013;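 active = inhibition above a per-campaign cutoff equal to the mean of compounds falling between control-based bounds plus 3 SD, cut at about 20% in these data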
ADAM17 inh: ADAM17 inhibitors, primary screen, biochemical, QFRET; actives 0.83% (n = 370,000); inhibition, % at 6.95 µM; Disintegrin and metalloproteinase domain-containing protein 17 (Homo sapiens), P78536; recombinant ADAM17, EDANS/DABCYL FRET peptide cleavage;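 active = inhibition above the mean of compounds lying between control limits plus 3 SD, set per campaign, cut at about 8.5% in these data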
ADAM10 confirm: human ADAM10 inhibitors, confirmation, biochemical, QFRET, triplicate; actives 1% (n = 2,100); inhibition, % at 6.95 µM; AID 743208, 2013; shares compounds with ADAM10 inh; ADAM10 QFRET peptide cleavage, EDANS fluorescence;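 active = inhibition above about 20% chosen separately for each screening run, limit read from the data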
ADAM17 ctr: ADAM17 inhibitors, counter-screen for ADAM10 exosite inhibitor project, biochemical, QFRET, high throughput | shares compounds with ADAM10 inh | ADAM17 QFRET peptide cleavage, EDANS fluorescence | inhibition, % at 6.95 µM | actives 0.5% (n = 2,100) | AID 743214, 2013;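 active = mean triplicate inhibition above the solvent-only control wells' mean plus 3 SD, cut at about 12% in these data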
Hits are given with their value; i = inactive; nt = no result shown. Shown are actives, neighbours in structure and some others; about 2.9% of the full set was active somewhere.

SMILES | proKLK7 act | PLCg1 inh | PLCb3 inh | ADAM10 inh | ADAM17 inh | ADAM10 confirm | ADAM17 ctr
Cc1cc(C)cc(NC(=O)Cc2ccc(S(=O)(=O)N3CCCC3)s2)c1 | i | i | i | i | i | nt | nt
CC(C)Oc1ccc(CC(=O)NNC(=S)Nc2ccccc2)cc1 | i | i | i | 27 | i | i | i
O=C(N[C@@H](Cc1ccccc1)C(=O)OCc1ccccc1)c1nc[nH]c1C(=O)NCc1ccccc1 | i | i | i | 21.4 | i | i | i
O=C(Cc1noc2ccccc12)NNC(=S)Nc1ccccc1 | i | i | i | 20 | i | i | i
C=CC[C@@]1(c2ccc(Br)cc2OC)Oc2ccccc2-c2nccnc21 | i | i | i | i | i | nt | nt
O=C1CCCN1CCCNS(=O)(=O)c1ccc(F)cc1F | i | i | i | i | i | nt | nt
C=CCC[C@@H](Cc1ccc(F)cc1)C(=O)OC[C@H](Cc1c[nH]c2ccccc12)NC(=O)[C@@H](CC=C)CC(=O)NCCO | i | i | i | 25 | i | i | i
CCOc1ccc(CC(=O)NNC(=S)Nc2ccccc2)cc1Br | i | i | i | 20 | i | i | i
COc1cccc(NC(=S)NNC(=O)c2ccccc2OC(F)F)c1 | i | i | i | 21 | i | i | i
Cc1ccc(C)c(NS(=O)(=O)c2cc(C(=O)NCCC3=CCCCC3)ccc2C)c1 | i | i | i | 20 | i | i | i
COCCNC(=S)N1CCN(c2nc(-c3cccc(OC)c3)cs2)CC1 | i | i | i | 21 | i | i | i
O=c1nc2n(Cc3ccccc3)c3ccccc3cc-2c(=O)[nH]1 | i | i | i | i | i | nt | nt
CC1(C)CC2CC(C)(CN2C(=O)c2cc(-c3ccc(O)cc3)on2)C1 (stereo not given) | i | i | i | 22 | i | i | i
COC(=O)CSc1nnc(-c2ccc(NS(=O)(=O)c3c(C(C)C)cc(C(C)C)cc3C(C)C)cc2)o1 | i | i | i | 21 | i | i | i
CSc1ccccc1NC(=O)C(=O)c1c[nH]c2ccccc12 | i | i | i | 22 | i | i | i
O=C1Nc2ccccc2C1Cc1ccccn1 (stereo not given) | i | i | i | i | i | nt | nt
O=S(=O)(N[C@@H]1CCCC[C@@H]1N1CCOCC1)c1ccc(Cl)cc1 | nt | i | i | i | i | nt | nt
CCOc1nc(N2CCOCC2)nc(C)c1[N+](=O)[O-] | i | i | i | 20 | i | i | i
Nc1c(-c2ccccc2)c(CSc2nc3ccccc3[nH]2)nn1-c1ccc(Cl)cc1 | i | 12 | i | 29 | i | i | i
COc1ccccc1OCC(=O)n1cc(C(=O)c2cc(Cl)cc(Cl)c2O)cn1 | i | i | i | i | i | nt | nt
CN(C(=O)[C@@H](C1CC1)[C@@H](O)c1ccc2ccccc2c1)c1ccccc1 | i | 10 | i | 87 | i | i | i
C/C(=N\NC(=O)c1ccccc1F)c1ccc2c(c1)Nc1ccccc1S2 | i | i | i | i | i | nt | nt
c1ccc(C[n+]2c(-c3ccccc3)csc2Nc2ccccc2)cc1 | i | i | i | i | i | nt | nt
Fc1ccccc1N1CCN(Cc2cccnc2)CC1 | i | i | i | i | i | nt | nt
CCOC(=O)c1ccc(NC(=O)c2nc(SC)ncc2Cl)cc1 | i | i | i | i | i | nt | nt
C[C@H](CO)N1C[C@H](C)[C@H](CN(C)S(=O)(=O)c2ccc(Cl)cc2)OCc2ccccc2-c2c(n(C)c3ccccc23)C1=O | i | i | i | 36 | 12 | i | i
CCCCOC(=O)c1nnc(-c2ccc(Cl)cc2)o1 | i | i | i | i | i | nt | nt
